{"source": "PubChem BioAssay (EPA / NIEHS)", "key": {"[1]": {"biological_target": "human Vascular Endothelial Growth Factor Receptor 1 (VEGFR1), FLT1 (gene 2321) (UniProt P17948)", "sequence (P17948 whole entry, looked up)": "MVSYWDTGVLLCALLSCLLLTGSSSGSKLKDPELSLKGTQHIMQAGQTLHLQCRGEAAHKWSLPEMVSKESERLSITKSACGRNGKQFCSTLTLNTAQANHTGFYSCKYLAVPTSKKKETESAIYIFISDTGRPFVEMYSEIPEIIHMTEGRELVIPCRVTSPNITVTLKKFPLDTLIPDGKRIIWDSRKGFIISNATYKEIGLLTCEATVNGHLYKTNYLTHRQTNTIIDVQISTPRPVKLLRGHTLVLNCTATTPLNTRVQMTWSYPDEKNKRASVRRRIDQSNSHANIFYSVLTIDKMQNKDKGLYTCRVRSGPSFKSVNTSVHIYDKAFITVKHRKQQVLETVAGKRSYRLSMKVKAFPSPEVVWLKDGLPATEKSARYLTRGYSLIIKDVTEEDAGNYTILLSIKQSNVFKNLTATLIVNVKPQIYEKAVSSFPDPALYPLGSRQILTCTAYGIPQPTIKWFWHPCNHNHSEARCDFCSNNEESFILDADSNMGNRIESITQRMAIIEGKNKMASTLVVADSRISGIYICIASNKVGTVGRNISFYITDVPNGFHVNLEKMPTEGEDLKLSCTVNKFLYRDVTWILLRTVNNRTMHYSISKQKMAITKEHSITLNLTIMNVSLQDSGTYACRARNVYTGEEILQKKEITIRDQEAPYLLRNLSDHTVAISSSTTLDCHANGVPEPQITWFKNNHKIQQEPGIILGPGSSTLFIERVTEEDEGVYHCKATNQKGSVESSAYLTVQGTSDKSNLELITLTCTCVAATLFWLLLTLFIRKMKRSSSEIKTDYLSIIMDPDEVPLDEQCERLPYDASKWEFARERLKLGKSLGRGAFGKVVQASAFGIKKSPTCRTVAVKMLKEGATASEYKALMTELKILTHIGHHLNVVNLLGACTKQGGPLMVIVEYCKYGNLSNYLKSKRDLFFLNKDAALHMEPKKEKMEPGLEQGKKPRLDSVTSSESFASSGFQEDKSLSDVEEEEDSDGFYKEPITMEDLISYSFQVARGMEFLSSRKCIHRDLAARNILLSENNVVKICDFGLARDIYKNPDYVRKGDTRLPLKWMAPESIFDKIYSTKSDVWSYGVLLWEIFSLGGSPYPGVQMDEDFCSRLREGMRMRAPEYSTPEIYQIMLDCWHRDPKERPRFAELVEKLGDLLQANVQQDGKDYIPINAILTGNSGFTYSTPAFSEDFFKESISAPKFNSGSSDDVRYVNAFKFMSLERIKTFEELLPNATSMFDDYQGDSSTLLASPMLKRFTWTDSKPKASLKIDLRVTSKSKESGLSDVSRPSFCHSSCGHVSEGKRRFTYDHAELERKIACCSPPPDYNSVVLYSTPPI", "experiment": "NVS_ENZ_hVEGFR1: NovaScreen (NVS) Enzymatic Assay for human Vascular Endothelial Growth Factor Receptor 1 (VEGFR1) (AID 2283226)", "summary_of_the_method": "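Cell-free assay of recombinant human VEGFR1 kinase with substrate, measured 1 h after dosing; fluorescence with electrophoretic mobility-shift separation of substrate and product, referenced to DMSO; primary screen at 25 uM in duplicate, actives then run in concentration series.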"}, "[2]": {"biological_target": "sheep Cyclooxygenase-1 (Cox1), PTGS1 (gene 443551) (UniProt P05979)", "sequence (P05979 whole entry, looked up)": "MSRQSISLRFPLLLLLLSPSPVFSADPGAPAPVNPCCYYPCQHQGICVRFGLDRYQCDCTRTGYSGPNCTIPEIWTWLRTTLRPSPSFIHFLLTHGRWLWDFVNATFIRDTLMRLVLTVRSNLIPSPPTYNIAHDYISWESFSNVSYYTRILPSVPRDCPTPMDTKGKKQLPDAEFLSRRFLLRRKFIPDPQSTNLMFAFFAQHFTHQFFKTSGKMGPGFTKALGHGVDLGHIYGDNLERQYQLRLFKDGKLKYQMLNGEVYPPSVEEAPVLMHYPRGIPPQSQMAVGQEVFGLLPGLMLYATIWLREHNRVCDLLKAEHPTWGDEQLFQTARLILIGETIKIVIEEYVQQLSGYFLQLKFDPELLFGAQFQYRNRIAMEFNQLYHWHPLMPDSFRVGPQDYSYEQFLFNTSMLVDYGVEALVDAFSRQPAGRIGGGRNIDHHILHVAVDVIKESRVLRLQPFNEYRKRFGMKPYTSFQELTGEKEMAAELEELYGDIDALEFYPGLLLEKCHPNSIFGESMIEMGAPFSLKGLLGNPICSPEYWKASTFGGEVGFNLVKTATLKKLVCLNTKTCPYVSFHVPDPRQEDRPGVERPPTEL", "experiment": "NVS_ENZ_oCOX1: NovaScreen (NVS) Enzymatic Assay for sheep Cyclooxygenase-1 (Cox1) (AID 2283239);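 also: actives reduce cyclooxygenase activity so potencies are for inhibitors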", "summary_of_the_method": "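Absorbance read-out of cyclooxygenase activity in a cell-free preparation from sheep seminal vesicles, taken 0.66 hour after dosing. Initial testing was in duplicate at 25 uM, and confirmatory testing was run in concentration series.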"}, "[3]": {"tested_on": "bovine Angiotensin II Receptor Type 2 (AT2), gene 407157", "experiment": "NVS_GPCR_bAT2: NovaScreen (NVS) G Protein-Coupled Receptor Assay for bovine Angiotensin II Receptor Type 2 (AT2) (AID 2283240)", "summary_of_the_method": "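Radioligand displacement on bovine cerebellar membranes, 1 hour incubation, filter-based scintillation counting; loss of signal vs DMSO. Duplicate single-point screen at 25 uM, then concentration-response to 50 uM maximum.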"}, "[4]": {"biological_target": "rat Constitutive Nitric Oxide Synthase (CNOS), Nos1 (gene 24598) (UniProt P29476)", "sequence (P29476 whole entry, looked up)": "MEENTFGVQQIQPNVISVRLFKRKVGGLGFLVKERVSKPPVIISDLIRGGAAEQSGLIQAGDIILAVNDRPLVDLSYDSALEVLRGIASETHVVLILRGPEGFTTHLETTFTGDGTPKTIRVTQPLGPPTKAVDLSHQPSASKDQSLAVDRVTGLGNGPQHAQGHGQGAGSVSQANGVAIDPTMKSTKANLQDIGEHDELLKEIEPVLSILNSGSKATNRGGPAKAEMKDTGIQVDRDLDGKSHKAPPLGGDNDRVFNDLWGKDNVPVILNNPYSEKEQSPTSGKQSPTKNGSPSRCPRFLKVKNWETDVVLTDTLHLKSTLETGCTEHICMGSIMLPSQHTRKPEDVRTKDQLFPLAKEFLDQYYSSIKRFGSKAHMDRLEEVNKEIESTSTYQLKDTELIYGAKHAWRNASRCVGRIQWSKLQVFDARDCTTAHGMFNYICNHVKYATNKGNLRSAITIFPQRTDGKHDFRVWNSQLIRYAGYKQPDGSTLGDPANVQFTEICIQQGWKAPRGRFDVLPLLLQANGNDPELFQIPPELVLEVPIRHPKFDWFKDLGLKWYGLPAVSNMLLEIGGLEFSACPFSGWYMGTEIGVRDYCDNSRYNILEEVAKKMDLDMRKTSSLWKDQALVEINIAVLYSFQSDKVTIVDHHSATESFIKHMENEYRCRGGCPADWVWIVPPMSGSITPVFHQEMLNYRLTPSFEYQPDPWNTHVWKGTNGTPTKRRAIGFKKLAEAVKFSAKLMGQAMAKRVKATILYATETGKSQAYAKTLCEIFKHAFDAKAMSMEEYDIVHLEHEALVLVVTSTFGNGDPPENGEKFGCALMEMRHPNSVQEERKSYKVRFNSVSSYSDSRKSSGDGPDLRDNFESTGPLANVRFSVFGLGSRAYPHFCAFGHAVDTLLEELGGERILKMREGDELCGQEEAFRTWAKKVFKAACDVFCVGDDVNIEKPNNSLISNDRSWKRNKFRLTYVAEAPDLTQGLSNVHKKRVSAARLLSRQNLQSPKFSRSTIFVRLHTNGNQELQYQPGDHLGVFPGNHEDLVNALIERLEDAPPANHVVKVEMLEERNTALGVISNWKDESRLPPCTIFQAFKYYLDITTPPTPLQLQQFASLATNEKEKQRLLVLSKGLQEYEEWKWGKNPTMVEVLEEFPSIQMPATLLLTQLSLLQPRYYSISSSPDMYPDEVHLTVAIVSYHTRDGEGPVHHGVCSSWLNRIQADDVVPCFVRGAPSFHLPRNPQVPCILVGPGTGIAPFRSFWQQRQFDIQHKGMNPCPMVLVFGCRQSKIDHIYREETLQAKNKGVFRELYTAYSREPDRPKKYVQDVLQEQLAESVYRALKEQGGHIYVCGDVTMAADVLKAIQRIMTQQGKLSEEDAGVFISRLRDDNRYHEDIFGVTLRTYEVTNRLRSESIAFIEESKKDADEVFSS", "experiment": "NVS_ENZ_rCNOS: NovaScreen (NVS) Enzymatic Assay for rat Constitutive Nitric Oxide Synthase (CNOS) (AID 2283236)", "procedure": "NVS_ENZ_rCNOS is a biochemical, single-readout assay that uses extracted gene-proteins from Rat brain membranes in a tissue-based cell-free assay. Measurements were taken 1 hour after chemical dosing in a 96-well plate.NVS_ENZ_rCNOS is one of one assay component(s) measured or calculated from the NVS_ENZ_rCNOS assay. It is designed to make measurements of enzyme activity, a form of enzyme reporter, as detected with scintillation counting signals by Filter-based radiodetection technology.Data from the assay component NVS_ENZ_rCNOS was analyzed into 1 assay endpoint. This assay endpoint, NVS_ENZ_rCNOS, was analyzed in the positive analysis fitting direction relative to DMSO as the negative control and baseline of activity. Using a type of enzyme reporter, loss-of-signal activity can be used to understand changes in the enzymatic activity as they relate to the gene Nos1. Furthermore, this assay endpoint can be referred to as a primary readout, because this assay has produced multiple assay endpoints where this one serves a enzymatic activity function. To generalize the intended target to other relatable targets, this assay endpoint is annotated to the oxidoreductase intended target family, where the subfamily is nitric oxide synthase. […]"}}, "note": "Inconclusive results are not listed. Active and inactive are the calls of the source. The calls were made as follows: active = hit-call score of the fitted dose curve at least 0.9, where 1 is the maximum; inconclusive = response in the unintended direction; inactive = score below 0.9."}
{"smiles": "Cc1cc2c(cc1C(F)(F)F)N(C(=O)Nc1ccc(Oc3cccnc3C)nc1)CC2", "values": [{"measurement": "outcome", "setting": "[1]", "result": "inactive"}]}
{"smiles": "O=C1c2ccccc2C(=O)N1CCc1noc(-c2ccc(CN3CCCCCC3)s2)n1", "values": [{"measurement": "outcome", "setting": "[2]", "result": "inactive"}, {"measurement": "outcome", "setting": "[3]", "result": "inactive"}]}
{"smiles": "CCN(CC)C(=O)c1cc(S(=O)(=O)Cc2ccccc2)c(N2CCC(c3ccccc3)CC2)cc1N(CC)CCN(C)C", "values": [{"measurement": "outcome", "setting": "[4]", "result": "inactive"}]}
{"smiles": "CCCCOC(=O)c1ccc(O)cc1", "values": [{"measurement": "outcome", "setting": "[4]", "result": "inactive"}]}
